According to the supplement of paper PMC11732987, “Enantioselective OTUD7B fragment discovery through chemoproteomics screening and high-throughput optimisation” (Communications Chemistry, 2025):

Columns and labels:
Assay in all cases: log2 ratio of Biotin-Ahx-Ub-VS probe labelling (fragment/DMSO); higher = less target engagement (more negative = stronger competition), active = hit call of the paper (q ≤ 0.05, log2 ratio ≤ -1)
Conditions in all cases: compound concentration: 200 uM; treatment time: 3 h
USP19 = target: T1, USP19 (UniProt O94966)
T1 sequence (whole entry): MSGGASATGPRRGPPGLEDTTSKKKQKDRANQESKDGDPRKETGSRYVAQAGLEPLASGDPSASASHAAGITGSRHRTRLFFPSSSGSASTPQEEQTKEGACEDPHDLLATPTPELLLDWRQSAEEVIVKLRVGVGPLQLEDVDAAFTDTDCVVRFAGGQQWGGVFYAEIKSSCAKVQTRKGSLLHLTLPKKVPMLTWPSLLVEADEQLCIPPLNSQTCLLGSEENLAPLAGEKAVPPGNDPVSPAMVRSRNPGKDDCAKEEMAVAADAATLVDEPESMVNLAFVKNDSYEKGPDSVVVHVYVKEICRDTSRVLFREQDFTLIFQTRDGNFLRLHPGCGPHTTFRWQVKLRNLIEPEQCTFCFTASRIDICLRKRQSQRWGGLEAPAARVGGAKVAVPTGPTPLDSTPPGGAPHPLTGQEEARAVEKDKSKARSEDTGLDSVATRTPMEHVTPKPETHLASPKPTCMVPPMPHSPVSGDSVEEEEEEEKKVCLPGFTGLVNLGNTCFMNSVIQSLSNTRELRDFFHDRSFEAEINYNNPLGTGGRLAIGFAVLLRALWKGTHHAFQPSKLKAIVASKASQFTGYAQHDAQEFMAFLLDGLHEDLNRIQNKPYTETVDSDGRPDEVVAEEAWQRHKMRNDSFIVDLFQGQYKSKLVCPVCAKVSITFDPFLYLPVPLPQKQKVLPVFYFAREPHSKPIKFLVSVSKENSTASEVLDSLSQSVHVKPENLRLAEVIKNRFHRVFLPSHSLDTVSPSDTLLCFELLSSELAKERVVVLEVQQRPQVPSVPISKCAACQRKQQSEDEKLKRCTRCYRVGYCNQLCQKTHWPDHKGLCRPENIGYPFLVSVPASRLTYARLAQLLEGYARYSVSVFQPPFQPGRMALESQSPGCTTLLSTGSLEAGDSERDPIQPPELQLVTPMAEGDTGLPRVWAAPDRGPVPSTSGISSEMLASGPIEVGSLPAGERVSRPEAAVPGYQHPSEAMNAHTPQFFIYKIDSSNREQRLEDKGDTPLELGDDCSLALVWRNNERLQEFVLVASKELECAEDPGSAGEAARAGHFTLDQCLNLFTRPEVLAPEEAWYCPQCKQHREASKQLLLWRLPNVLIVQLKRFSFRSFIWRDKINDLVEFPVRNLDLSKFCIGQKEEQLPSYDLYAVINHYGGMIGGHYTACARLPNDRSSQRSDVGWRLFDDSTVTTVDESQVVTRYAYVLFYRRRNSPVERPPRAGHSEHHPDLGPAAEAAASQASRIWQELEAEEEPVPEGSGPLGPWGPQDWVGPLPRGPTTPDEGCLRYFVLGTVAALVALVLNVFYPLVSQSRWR
How it was run: (§1)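 Average log2 ratios of fragment over vehicle were obtained by unpaired t-test from global-median-normalised Spectronaut label-free quantities. Proteins with ≥2 unique peptides were included. HEK293T lysate (495 µg per sample) was treated in triplicate with fragment at 200 µM or vehicle for 3 h, then with Biotin-Ahx-Ub-VS at 0.5 µM final for 1 h, and labelled DUBs were NeutrAvidin-enriched and run by diaPASEF LC-MS/MS.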

USP24 = USP24 (UniProt Q9UPU5)
How it was run: as §1

USP25 = target: T2, USP25 (UniProt Q9UHP3)
T2 sequence (whole entry): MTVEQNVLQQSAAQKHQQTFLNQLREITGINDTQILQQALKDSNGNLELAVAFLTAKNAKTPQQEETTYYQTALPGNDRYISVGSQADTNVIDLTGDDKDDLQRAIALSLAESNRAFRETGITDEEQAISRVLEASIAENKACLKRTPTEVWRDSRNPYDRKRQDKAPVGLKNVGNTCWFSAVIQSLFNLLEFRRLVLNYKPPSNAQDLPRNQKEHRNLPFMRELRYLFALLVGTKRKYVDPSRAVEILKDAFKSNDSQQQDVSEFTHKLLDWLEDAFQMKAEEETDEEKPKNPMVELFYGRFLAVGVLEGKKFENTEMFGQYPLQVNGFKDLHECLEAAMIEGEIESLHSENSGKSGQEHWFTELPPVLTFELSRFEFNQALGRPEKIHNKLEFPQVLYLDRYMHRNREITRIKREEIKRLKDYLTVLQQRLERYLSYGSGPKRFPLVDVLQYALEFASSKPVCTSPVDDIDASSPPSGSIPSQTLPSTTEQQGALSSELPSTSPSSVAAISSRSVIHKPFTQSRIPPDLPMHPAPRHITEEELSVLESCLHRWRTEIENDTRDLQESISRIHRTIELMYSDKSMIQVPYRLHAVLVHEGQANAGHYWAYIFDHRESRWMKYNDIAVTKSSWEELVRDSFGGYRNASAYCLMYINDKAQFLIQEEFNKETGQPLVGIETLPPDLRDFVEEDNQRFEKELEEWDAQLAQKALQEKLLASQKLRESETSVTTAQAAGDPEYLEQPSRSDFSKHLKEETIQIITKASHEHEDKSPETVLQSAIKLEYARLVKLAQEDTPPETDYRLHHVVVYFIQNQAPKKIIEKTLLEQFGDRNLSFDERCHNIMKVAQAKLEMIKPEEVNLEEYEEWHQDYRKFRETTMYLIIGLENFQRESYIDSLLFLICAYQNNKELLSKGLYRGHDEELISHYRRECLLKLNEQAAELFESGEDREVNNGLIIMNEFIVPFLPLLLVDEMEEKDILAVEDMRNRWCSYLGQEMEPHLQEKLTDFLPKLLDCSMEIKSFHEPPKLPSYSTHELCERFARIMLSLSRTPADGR
How it was run: as §1

USP28 = target: T3, USP28 (UniProt Q96RU2)
T3 sequence (whole entry): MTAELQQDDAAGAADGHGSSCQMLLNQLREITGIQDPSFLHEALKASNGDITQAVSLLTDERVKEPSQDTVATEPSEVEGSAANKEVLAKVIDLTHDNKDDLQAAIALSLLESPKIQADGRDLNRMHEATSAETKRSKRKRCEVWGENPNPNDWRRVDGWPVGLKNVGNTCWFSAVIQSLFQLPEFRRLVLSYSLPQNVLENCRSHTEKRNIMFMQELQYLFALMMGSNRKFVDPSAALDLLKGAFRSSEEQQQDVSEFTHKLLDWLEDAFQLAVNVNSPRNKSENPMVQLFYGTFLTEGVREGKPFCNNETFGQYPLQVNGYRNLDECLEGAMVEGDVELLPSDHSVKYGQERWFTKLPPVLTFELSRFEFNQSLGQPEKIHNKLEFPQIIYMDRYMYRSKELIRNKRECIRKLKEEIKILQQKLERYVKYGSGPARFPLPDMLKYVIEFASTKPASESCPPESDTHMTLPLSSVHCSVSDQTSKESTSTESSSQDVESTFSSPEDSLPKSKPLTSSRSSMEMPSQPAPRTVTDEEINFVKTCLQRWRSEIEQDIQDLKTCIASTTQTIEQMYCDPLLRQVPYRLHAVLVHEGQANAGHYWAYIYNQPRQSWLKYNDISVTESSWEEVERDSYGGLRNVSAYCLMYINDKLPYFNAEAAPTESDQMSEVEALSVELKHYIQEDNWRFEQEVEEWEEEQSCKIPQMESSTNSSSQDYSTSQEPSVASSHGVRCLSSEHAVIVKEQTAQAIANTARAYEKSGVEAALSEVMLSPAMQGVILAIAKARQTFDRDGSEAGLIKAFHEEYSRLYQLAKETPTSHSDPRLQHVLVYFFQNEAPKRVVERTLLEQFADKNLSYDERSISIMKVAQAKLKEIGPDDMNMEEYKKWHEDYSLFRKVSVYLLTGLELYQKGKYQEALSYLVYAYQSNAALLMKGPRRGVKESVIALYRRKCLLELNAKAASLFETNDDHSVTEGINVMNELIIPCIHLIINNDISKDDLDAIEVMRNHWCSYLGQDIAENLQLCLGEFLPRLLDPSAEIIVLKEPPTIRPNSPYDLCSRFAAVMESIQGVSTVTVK
How it was run: as §1

Measured: log2 ratio of Biotin-Ahx-Ub-VS probe labelling

USP24, sequence (Q9UPU5 whole entry): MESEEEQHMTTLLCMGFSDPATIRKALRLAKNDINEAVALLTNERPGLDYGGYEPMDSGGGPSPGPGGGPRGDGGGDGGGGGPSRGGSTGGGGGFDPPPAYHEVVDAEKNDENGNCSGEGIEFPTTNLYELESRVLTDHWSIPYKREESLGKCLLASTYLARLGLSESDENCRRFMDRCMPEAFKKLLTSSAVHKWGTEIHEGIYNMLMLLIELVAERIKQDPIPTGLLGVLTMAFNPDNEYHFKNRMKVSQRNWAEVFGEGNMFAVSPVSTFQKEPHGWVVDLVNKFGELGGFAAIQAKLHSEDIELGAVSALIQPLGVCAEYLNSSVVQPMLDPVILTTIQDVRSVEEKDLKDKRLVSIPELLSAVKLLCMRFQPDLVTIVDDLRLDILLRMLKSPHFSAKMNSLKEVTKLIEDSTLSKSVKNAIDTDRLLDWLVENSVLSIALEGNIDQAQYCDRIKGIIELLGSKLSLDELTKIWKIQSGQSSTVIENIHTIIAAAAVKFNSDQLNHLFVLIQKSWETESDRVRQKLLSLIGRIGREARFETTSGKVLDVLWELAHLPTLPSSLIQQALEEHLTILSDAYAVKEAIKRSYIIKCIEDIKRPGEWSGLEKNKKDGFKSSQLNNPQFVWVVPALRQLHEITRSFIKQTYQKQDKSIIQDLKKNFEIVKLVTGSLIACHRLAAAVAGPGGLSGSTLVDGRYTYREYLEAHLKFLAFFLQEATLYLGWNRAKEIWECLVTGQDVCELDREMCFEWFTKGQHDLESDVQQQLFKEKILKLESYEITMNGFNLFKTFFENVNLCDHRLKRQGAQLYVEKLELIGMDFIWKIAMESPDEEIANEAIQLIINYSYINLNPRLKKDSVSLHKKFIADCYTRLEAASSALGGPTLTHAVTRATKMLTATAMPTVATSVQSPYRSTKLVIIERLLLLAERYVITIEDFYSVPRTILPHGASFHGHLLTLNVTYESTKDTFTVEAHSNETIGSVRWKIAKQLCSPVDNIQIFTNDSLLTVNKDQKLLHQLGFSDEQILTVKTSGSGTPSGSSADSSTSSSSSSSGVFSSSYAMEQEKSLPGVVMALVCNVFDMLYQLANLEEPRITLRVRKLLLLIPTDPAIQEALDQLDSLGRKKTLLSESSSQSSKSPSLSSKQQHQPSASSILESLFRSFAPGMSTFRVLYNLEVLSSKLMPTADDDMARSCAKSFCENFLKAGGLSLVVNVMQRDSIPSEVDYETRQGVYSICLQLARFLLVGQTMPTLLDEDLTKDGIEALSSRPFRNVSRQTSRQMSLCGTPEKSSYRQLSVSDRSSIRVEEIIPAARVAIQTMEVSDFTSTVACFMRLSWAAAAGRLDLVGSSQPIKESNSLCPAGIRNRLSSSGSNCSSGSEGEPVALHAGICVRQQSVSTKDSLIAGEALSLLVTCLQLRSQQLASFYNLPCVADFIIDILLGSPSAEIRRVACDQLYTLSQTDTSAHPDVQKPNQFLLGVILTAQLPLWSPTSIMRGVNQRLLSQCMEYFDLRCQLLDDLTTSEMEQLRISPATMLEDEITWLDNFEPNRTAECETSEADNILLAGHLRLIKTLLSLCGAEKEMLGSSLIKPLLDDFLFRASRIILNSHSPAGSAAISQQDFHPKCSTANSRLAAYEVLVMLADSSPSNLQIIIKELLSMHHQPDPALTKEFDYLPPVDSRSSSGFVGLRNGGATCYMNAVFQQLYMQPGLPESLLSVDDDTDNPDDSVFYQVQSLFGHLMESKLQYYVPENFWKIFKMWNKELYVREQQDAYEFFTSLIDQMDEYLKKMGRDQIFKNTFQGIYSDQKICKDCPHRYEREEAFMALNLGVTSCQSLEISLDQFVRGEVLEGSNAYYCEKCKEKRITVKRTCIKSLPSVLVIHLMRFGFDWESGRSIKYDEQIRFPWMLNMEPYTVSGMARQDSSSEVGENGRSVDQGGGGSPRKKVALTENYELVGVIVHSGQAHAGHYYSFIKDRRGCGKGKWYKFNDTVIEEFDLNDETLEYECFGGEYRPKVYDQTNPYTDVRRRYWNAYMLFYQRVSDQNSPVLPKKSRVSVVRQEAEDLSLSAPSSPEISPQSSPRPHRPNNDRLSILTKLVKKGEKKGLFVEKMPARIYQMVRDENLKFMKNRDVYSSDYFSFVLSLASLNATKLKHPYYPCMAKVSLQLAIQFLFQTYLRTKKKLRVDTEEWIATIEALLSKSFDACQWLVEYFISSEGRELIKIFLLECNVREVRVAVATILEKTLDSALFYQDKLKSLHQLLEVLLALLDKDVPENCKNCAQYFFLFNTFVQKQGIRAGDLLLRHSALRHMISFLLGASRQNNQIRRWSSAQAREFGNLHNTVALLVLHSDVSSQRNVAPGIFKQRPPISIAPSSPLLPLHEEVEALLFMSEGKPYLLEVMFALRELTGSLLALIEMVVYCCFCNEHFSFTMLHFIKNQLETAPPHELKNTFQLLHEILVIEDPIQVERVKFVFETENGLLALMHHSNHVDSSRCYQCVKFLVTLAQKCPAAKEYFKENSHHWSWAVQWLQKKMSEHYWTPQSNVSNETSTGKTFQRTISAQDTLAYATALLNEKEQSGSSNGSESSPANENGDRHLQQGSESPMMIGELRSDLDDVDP

CCN(Cc1ccc(C#N)cc1F)C(=O)CCl
inactive: USP19 -0.28 | USP24 -0.741 | USP25 -0.659 | USP28 -0.624
